# Laboratory results published in PubChem BioAssay AID1159580 (chemical genetic matrix, 2015).
# Where “and” joins values, the source holds several entries; their conditions need not be identical. Identical values can stand only once. In all, about 5,500 compounds went through this assay and about 2,000 (36%) were called active. Not shown: some 18% with an inconclusive outcome. This is one part of the list. Values without a mark were called inactive. Rule as the data show it: active = normalized growth mostly below about 0.91 (no sharp cut-off); inconclusive = no clear call, values can overlap the other calls; inactive = mostly above about 0.92.
# Experiment: chemical genetic growth profiling, strain panel (AID 1159580);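 also: tested at 20 µM; growth read once vehicle control cultures reached saturation at 30 °C; 1 = growth at the plate median or of vehicle wells; lower values mean less growth of the strain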
# Conditions: growth OD
structure (smiles),measurement,setting,value
CN(C)CCCN1c2ccccc2CCc2ccc(Cl)cc21,normalized growth,"S. cerevisiae deletion strains, locus YJR066W, strain TOR1, active compounds read low",0.923
same,normalized growth,"S. cerevisiae deletion strains, locus YKL009W, strain mrt4, active compounds read low",0.971
same,normalized growth,"S. cerevisiae deletion strains, locus YKL068W, active compounds read low",0.991
same,normalized growth,"S. cerevisiae deletion strains, locus YKL085W, strain MDH1 (second series), active compounds read low",0.994
same,normalized growth,"S. cerevisiae deletion strains, locus YKL085W, strain MDH1, active compounds read low",0.994
same,normalized growth,"S. cerevisiae deletion strains, locus YKL160W, strain elf1, active compounds read low",0.993
same,normalized growth,"S. cerevisiae deletion strains, locus YKL190W, strain CNB1, active compounds read low",0.953
same,normalized growth,"S. cerevisiae deletion strains, locus YKR001C, strain vps1, active compounds read low",0.644 (active)
same,normalized growth,"S. cerevisiae deletion strains, locus YKR026C, strain gcn3, active compounds read low",1.01
same,normalized growth,"S. cerevisiae deletion strains, locus YKR091W, strain srl3, active compounds read low",1
same,normalized growth,"S. cerevisiae deletion strains, locus YLL001W, strain dnm1, active compounds read low",1.01
same,normalized growth,"S. cerevisiae deletion strains, locus YLL026W, active compounds read low",0.982
same,normalized growth,"S. cerevisiae deletion strains, locus YLL041C, strain sdh2, active compounds read low",1
same,normalized growth,"S. cerevisiae deletion strains, locus YLR027C, strain aat2, active compounds read low",0.996
same,normalized growth,"S. cerevisiae deletion strains, locus YLR039C, strain RIC1, active compounds read low",1.35 [resistant] (active)
same,normalized growth,"S. cerevisiae deletion strains, locus YLR058C, strain SHM2, active compounds read low",0.946
same,normalized growth,"S. cerevisiae deletion strains, locus YLR102C, strain apc9, active compounds read low",0.995
same,normalized growth,"S. cerevisiae deletion strains, locus YLR113W, strain HOG1, active compounds read low",0.983
same,normalized growth,"S. cerevisiae deletion strains, locus YLR221C, strain rsa3, active compounds read low",0.999
same,normalized growth,"S. cerevisiae deletion strains, locus YLR258W, strain gsy2, active compounds read low",0.961
same,normalized growth,"S. cerevisiae deletion strains, locus YLR262C, strain YPT6 (second series), active compounds read low",1.14
same,normalized growth,"S. cerevisiae deletion strains, locus YLR262C, strain YPT6, active compounds read low",1.33
same,normalized growth,"S. cerevisiae deletion strains, locus YLR268W, strain sec22, active compounds read low",0.961
same,normalized growth,"S. cerevisiae deletion strains, locus YLR320W, strain mms22, active compounds read low",1
same,normalized growth,"S. cerevisiae deletion strains, locus YLR330W, strain CHS5, active compounds read low",0.996
same,normalized growth,"S. cerevisiae deletion strains, locus YLR342W, strain FKS1 (second series), active compounds read low",0.615 (active)
same,normalized growth,"S. cerevisiae deletion strains, locus YLR342W, strain FKS1, active compounds read low",0.998
same,normalized growth,"S. cerevisiae deletion strains, locus YLR357W, strain rsc2, active compounds read low",0.974
same,normalized growth,"S. cerevisiae deletion strains, locus YLR370C, strain arc18, active compounds read low",0.993
same,normalized growth,"S. cerevisiae deletion strains, locus YLR371W, strain rom2, active compounds read low",0.984
same,normalized growth,"S. cerevisiae deletion strains, locus YLR384C, strain iki3, active compounds read low",1
same,normalized growth,"S. cerevisiae deletion strains, locus YLR418C, strain cdc73, active compounds read low",0.64 (active)
same,normalized growth,"S. cerevisiae deletion strains, locus YML016C, strain PPZ1, active compounds read low",0.978
same,normalized growth,"S. cerevisiae deletion strains, locus YML032C, strain rad52, active compounds read low",0.967
same,normalized growth,"S. cerevisiae deletion strains, locus YML120C, strain ndi1, active compounds read low",0.986
same,normalized growth,"S. cerevisiae deletion strains, locus YML124C, strain tub3, active compounds read low",0.989
same,normalized growth,"S. cerevisiae deletion strains, locus YMR058W, strain fet3, active compounds read low",0.966
same,normalized growth,"S. cerevisiae deletion strains, locus YMR078C, strain ctf18, active compounds read low",0.989
same,normalized growth,"S. cerevisiae deletion strains, locus YMR125W, strain sto1, active compounds read low",0.962
same,normalized growth,"S. cerevisiae deletion strains, locus YMR129W, active compounds read low",1
same,normalized growth,"S. cerevisiae deletion strains, locus YMR205C, strain PFK2, active compounds read low",0.979
same,normalized growth,"S. cerevisiae deletion strains, locus YMR223W, strain ubp8, active compounds read low",0.934
same,normalized growth,"S. cerevisiae deletion strains, locus YMR231W, strain pep5, active compounds read low",0.999
same,normalized growth,"S. cerevisiae deletion strains, locus YMR263W, strain SAP30, active compounds read low",0.892 and 1.04
same,normalized growth,"S. cerevisiae deletion strains, locus YMR307W, strain GAS1, active compounds read low",0.726
same,normalized growth,"S. cerevisiae deletion strains, locus YNL067W, strain RPL9B, active compounds read low",0.924
same,normalized growth,"S. cerevisiae deletion strains, locus YNL071W, strain lat1, active compounds read low",1.01
same,normalized growth,"S. cerevisiae deletion strains, locus YNL175C, strain NOP13, active compounds read low",1.07
same,normalized growth,"S. cerevisiae deletion strains, locus YNL183C, strain NPR1, active compounds read low",0.934
same,normalized growth,"S. cerevisiae deletion strains, locus YNL209W, strain ssb2, active compounds read low",0.926 (active)
same,normalized growth,"S. cerevisiae deletion strains, locus YNL224C, strain SQS1, active compounds read low",1.04
same,normalized growth,"S. cerevisiae deletion strains, locus YNL233W, strain BNI4, active compounds read low",0.877
same,normalized growth,"S. cerevisiae deletion strains, locus YNL248C, strain rpa49, active compounds read low",0.983
same,normalized growth,"S. cerevisiae deletion strains, locus YNL250W, strain rad50, active compounds read low",0.996
same,normalized growth,"S. cerevisiae deletion strains, locus YNL271C, strain bni1, active compounds read low",0.993
same,normalized growth,"S. cerevisiae deletion strains, locus YNL298W, strain CLA4, active compounds read low",0.999
same,normalized growth,"S. cerevisiae deletion strains, locus YNL307C, strain MCK1, active compounds read low",0.961
same,normalized growth,"S. cerevisiae deletion strains, locus YNL322C, strain KRE1 (second series), active compounds read low",1.01
same,normalized growth,"S. cerevisiae deletion strains, locus YNL322C, strain KRE1, active compounds read low",0.988 and 0.981
same,normalized growth,"S. cerevisiae deletion strains, locus YNR049C, strain mso1, active compounds read low",1.01
same,normalized growth,"S. cerevisiae deletion strains, locus YNR052C, strain pop2, active compounds read low",0.935
same,normalized growth,"S. cerevisiae deletion strains, locus YOL006C, strain TOP1, active compounds read low",0.311 (active)
same,normalized growth,"S. cerevisiae deletion strains, locus YOL012C, strain htz1",1.42
same,normalized growth,"S. cerevisiae deletion strains, locus YOL147C, strain pex11, active compounds read low",0.989
same,normalized growth,"S. cerevisiae deletion strains, locus YOR001W, strain rrp6, active compounds read low",0.982
same,normalized growth,"S. cerevisiae deletion strains, locus YOR061W, strain CKA2, active compounds read low",0.847 (active)
same,normalized growth,"S. cerevisiae deletion strains, locus YOR069W, strain VPS5, active compounds read low",0.984
same,normalized growth,"S. cerevisiae deletion strains, locus YOR070C, strain gyp1, active compounds read low",0.99
same,normalized growth,"S. cerevisiae deletion strains, locus YOR080W, strain dia2, active compounds read low",1
same,normalized growth,"S. cerevisiae deletion strains, locus YOR083W, strain WHI5 (second series), active compounds read low",1.1
same,normalized growth,"S. cerevisiae deletion strains, locus YOR083W, strain WHI5, active compounds read low",0.985
same,normalized growth,"S. cerevisiae deletion strains, locus YOR106W, strain vam3, active compounds read low",0.846 (active)
same,normalized growth,"S. cerevisiae deletion strains, locus YOR136W, strain idh2, active compounds read low",1.01
same,normalized growth,"S. cerevisiae deletion strains, locus YOR144C, strain elg1, active compounds read low",0.991
same,normalized growth,"S. cerevisiae deletion strains, locus YOR184W, strain ser1, active compounds read low",0.96
same,normalized growth,"S. cerevisiae deletion strains, locus YOR231W, strain MKK1, active compounds read low",0.999
same,normalized growth,"S. cerevisiae deletion strains, locus YOR265W, strain rbl2, active compounds read low",1
same,normalized growth,"S. cerevisiae deletion strains, locus YOR270C, strain vph1, active compounds read low",0.567 (active)
same,normalized growth,"S. cerevisiae deletion strains, locus YOR290C, strain snf2, active compounds read low",0.903
same,normalized growth,"S. cerevisiae deletion strains, locus YOR316C, strain cot1, active compounds read low",0.977
same,normalized growth,"S. cerevisiae deletion strains, locus YPL051W, strain arl3, active compounds read low",0.989
same,normalized growth,"S. cerevisiae deletion strains, locus YPL078C, strain atp4, active compounds read low",0.987
same,normalized growth,"S. cerevisiae deletion strains, locus YPL106C, strain sse1, active compounds read low",1.02
same,normalized growth,"S. cerevisiae deletion strains, locus YPL240C, strain hsp82, active compounds read low",0.99
same,normalized growth,"S. cerevisiae deletion strains, locus YPL241C, strain CIN2, active compounds read low",0.986 and 0.999
same,normalized growth,"S. cerevisiae deletion strains, locus YPL256C, strain CLN2, active compounds read low",1.02
same,normalized growth,"S. cerevisiae deletion strains, locus YPR119W, strain clb2, active compounds read low",0.993
same,normalized growth,"S. cerevisiae deletion strains, locus YPR141C, strain kar3, active compounds read low",0.99
same,normalized growth,"S. cerevisiae deletion strains, locus YPR163C, strain tif3, active compounds read low",0.728 (active)
same,normalized growth,"S. cerevisiae deletion strains, locus YPR167C, strain met16, active compounds read low",0.986
same,normalized growth,"S. cerevisiae deletion strains, strain wtn01, active compounds read low",0.928
same,normalized growth,"S. cerevisiae strains, strain wild type, active compounds read low",0.902
